{
  "source": "the supplement of paper PMC4709259",
  "key": {"Jurkat [1]": {"test_system": "Jurkat", "experiment": "mean cell size (FSC-A) relative to DMSO control (fraction of control); higher = larger cells", "conditions": "48 h", "summary_of_the_method": "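Jurkat cells seeded at 600 cells/µl were incubated 1 h, then exposed for 48h to the Enzo Screen-Well FDA Approved Drug Library v2.0 at 25µM in 0.9% (v/v) final DMSO. Drugs that cut counts below 20% of controls were diluted 10-fold and retested, down to 25nM. Cell count and mean cell size (forward scatter area) were read on an Accuri C6 flow cytometer, relative to solvent-only controls. Plates held 6-12 controls; values are means of 3 biological replicates.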"}, "Jurkat [2]": {"test_system": "Jurkat", "experiment": "cell count relative to DMSO control (fraction of control); higher = more cells (less growth inhibition)", "conditions": "48 h"}},
  "note": "Counter-ions that a name gives are not always drawn. ± gives the standard deviation.",
  "data": [
    {"compound": "CC(C)C[C@H](NC(=O)[C@@H](Cc1c[nH]c2ccccc12)NC(=O)[C@H](Cc1ccc(O)cc1)NC(=O)[C@H](CO)NC(=O)[C@H](Cc1c[nH]c2ccccc12)NC(=O)[C@H](Cc1cnc[nH]1)NC(=O)[C@@H]1CCC(=O)N1)C(=O)N[C@@H](CCCN=C(N)N)C(=O)N1CCC[C@H]1C(=O)NCC(N)=O", "note": "[Triptorelin Acetate] (concentration: 25 µM)", "values": [
      {"measurement": "mean cell size", "setting": "Jurkat [1]", "result": "0.997 ± 0.014"},
      {"measurement": "cell count", "setting": "Jurkat [2]", "result": "0.458 ± 0.081"}
    ]},
    {"compound": "C[C@H]1c2cccc(O)c2C(O)=C2C(=O)[C@]3(O)C(O)=C(C(N)=O)C(=O)[C@@H](N(C)C)[C@@H]3[C@@H](O)[C@@H]21", "note": "[Doxycycline Monohydrate] (concentration: 25 µM)", "values": [
      {"measurement": "mean cell size", "setting": "Jurkat [1]", "result": "0.861 ± 0.021"},
      {"measurement": "cell count", "setting": "Jurkat [2]", "result": "0.266 ± 0.051"}
    ]},
    {"compound": "CC1(C)O[C@@H]2C[C@H]3[C@@H]4C[C@H](F)C5=CC(=O)C=C[C@]5(C)[C@H]4[C@@H](O)C[C@]3(C)[C@]2(C(=O)CO)O1", "note": "[Flunisolide] (concentration: 2.5 µM)", "values": [
      {"measurement": "mean cell size", "setting": "Jurkat [1]", "result": "0.996 ± 0.021"},
      {"measurement": "cell count", "setting": "Jurkat [2]", "result": "0.893 ± 0.11"}
    ]},
    {"compound": "Cc1cccc(C)c1OCC(C)N", "note": "(configuration not stated) [Mexiletine·HCl] (concentration: 25 µM)", "values": [
      {"measurement": "mean cell size", "setting": "Jurkat [1]", "result": "0.983 ± 0.012"},
      {"measurement": "cell count", "setting": "Jurkat [2]", "result": "0.719 ± 0.014"}
    ]},
    {"compound": "O=C(c1ccccc1)c1ccc2n1CCC2C(=O)O", "note": "(configuration not stated) [Ketorolac Tromethamine] (concentration: 25 µM)", "values": [
      {"measurement": "mean cell size", "setting": "Jurkat [1]", "result": "0.907 ± 0.024"},
      {"measurement": "cell count", "setting": "Jurkat [2]", "result": "0.934 ± 0.038"}
    ]},
    {"compound": "CCCN1CCCC[C@H]1C(=O)Nc1c(C)cccc1C", "note": "[Ropivacaine·HCl Monohydrate] (concentration: 25 µM)", "values": [
      {"measurement": "mean cell size", "setting": "Jurkat [1]", "result": "0.978 ± 0.014"},
      {"measurement": "cell count", "setting": "Jurkat [2]", "result": "0.995 ± 0.057"}
    ]},
    {"compound": "CC(C)c1nc(N(C)S(C)(=O)=O)nc(-c2ccc(F)cc2)c1/C=C/[C@@H](O)C[C@@H](O)CC(=O)O", "note": "[Rosuvastatin Calcium] (concentration: 25 µM)", "values": [
      {"measurement": "mean cell size", "setting": "Jurkat [1]", "result": "1.19 ± 0.041"},
      {"measurement": "cell count", "setting": "Jurkat [2]", "result": "0.689 ± 0.065"}
    ]},
    {"compound": "CN1[C@@H]2CC[C@H]1C[C@@H](OC(c1ccccc1)c1ccccc1)C2", "note": "[Benztropine Mesylate] (concentration: 25 µM)", "values": [
      {"measurement": "mean cell size", "setting": "Jurkat [1]", "result": "0.976 ± 0.054"},
      {"measurement": "cell count", "setting": "Jurkat [2]", "result": "0.666 ± 0.17"}
    ]},
    {"compound": "O=C(O)c1cc(=O)c2c(OCC(O)COc3cccc4oc(C(=O)O)cc(=O)c34)cccc2o1", "note": "[Cromolyn·Na (Disodium Cromoglycate)] (concentration: 25 µM)", "values": [
      {"measurement": "mean cell size", "setting": "Jurkat [1]", "result": "0.9231 ± 0.0045"},
      {"measurement": "cell count", "setting": "Jurkat [2]", "result": "1.05 ± 0.096"}
    ]},
    {"compound": "C[C@@H]1C[C@H]2[C@@H]3CCC4=CC(=O)C=C[C@]4(C)[C@@]3(F)[C@@H](O)C[C@]2(C)[C@H]1C(=O)CO", "note": "[Desoximetasone] (concentration: 25 µM)", "values": [
      {"measurement": "mean cell size", "setting": "Jurkat [1]", "result": "0.949 ± 0.035"},
      {"measurement": "cell count", "setting": "Jurkat [2]", "result": "0.764 ± 0.02"}
    ]},
    {"compound": "N[C@@H]1CONC1=O", "note": "[Cycloserine] (concentration: 25 µM)", "values": [
      {"measurement": "mean cell size", "setting": "Jurkat [1]", "result": "0.966 ± 0.013"},
      {"measurement": "cell count", "setting": "Jurkat [2]", "result": "0.475 ± 0.095"}
    ]},
    {"compound": "N=C(N)NCCCC[C@@H]1NC(=O)CCSSC[C@@H](C(N)=O)NC(=O)[C@@H]2CCCN2C(=O)[C@H](Cc2c[nH]c3ccccc23)NC(=O)[C@H](CC(=O)O)NC(=O)CNC1=O", "note": "[Eptifibatide] (concentration: 25 µM)", "values": [
      {"measurement": "mean cell size", "setting": "Jurkat [1]", "result": "0.988 ± 0.031"},
      {"measurement": "cell count", "setting": "Jurkat [2]", "result": "0.933 ± 0.11"}
    ]},
    {"compound": "CCOC(=O)O[C@]1(C(=O)OCCl)CC[C@H]2[C@@H]3CCC4=CC(=O)C=C[C@]4(C)[C@H]3[C@@H](O)C[C@@]21C", "note": "[Loteprednol Etabonate] (concentration: 25 µM)", "values": [
      {"measurement": "mean cell size", "setting": "Jurkat [1]", "result": "0.892 ± 0.027"},
      {"measurement": "cell count", "setting": "Jurkat [2]", "result": "1.08 ± 0.067"}
    ]},
    {"compound": "CC1=C(C(=O)O)N2C(=O)[C@@H](NC(=O)[C@H](N)c3ccc(O)cc3)[C@H]2SC1", "note": "[Cefadroxil] (concentration: 25 µM)", "values": [
      {"measurement": "mean cell size", "setting": "Jurkat [1]", "result": "0.937 ± 0.014"},
      {"measurement": "cell count", "setting": "Jurkat [2]", "result": "0.895 ± 0.079"}
    ]},
    {"compound": "COc1cc2nc(N3CCN(C(=O)C4COc5ccccc5O4)CC3)nc(N)c2cc1OC", "note": "(configuration not stated) [Doxazosin Mesylate] (concentration: 2.5 µM)", "values": [
      {"measurement": "mean cell size", "setting": "Jurkat [1]", "result": "1.01 ± 0.011"},
      {"measurement": "cell count", "setting": "Jurkat [2]", "result": "0.79 ± 0.13"}
    ]},
    {"compound": "CC(=O)NC[C@H]1CN(c2ccc(N3CCOCC3)c(F)c2)C(=O)O1", "note": "[Linezolid] (concentration: 25 µM)", "values": [
      {"measurement": "mean cell size", "setting": "Jurkat [1]", "result": "0.942 ± 0.018"},
      {"measurement": "cell count", "setting": "Jurkat [2]", "result": "0.718 ± 0.084"}
    ]},
    {"compound": "C=C(CC)C(=O)c1ccc(OCC(=O)O)c(Cl)c1Cl", "note": "[Ethacrynic Acid] (concentration: 25 µM)", "values": [
      {"measurement": "mean cell size", "setting": "Jurkat [1]", "result": "0.924 ± 0.015"},
      {"measurement": "cell count", "setting": "Jurkat [2]", "result": "0.453 ± 0.058"}
    ]},
    {"compound": "CN(C/C=C/C#CC(C)(C)C)Cc1cccc2ccccc12", "note": "[Terbinafine·HCl] (concentration: 25 µM)", "values": [
      {"measurement": "mean cell size", "setting": "Jurkat [1]", "result": "0.947 ± 0.018"},
      {"measurement": "cell count", "setting": "Jurkat [2]", "result": "0.947 ± 0.08"}
    ]},
    {"compound": "CCCCN1CCCCC1C(=O)Nc1c(C)cccc1C", "note": "(configuration not stated) [Bupivacaine·HCl] (concentration: 25 µM)", "values": [
      {"measurement": "mean cell size", "setting": "Jurkat [1]", "result": "0.982 ± 0.02"},
      {"measurement": "cell count", "setting": "Jurkat [2]", "result": "0.656 ± 0.097"}
    ]},
    {"compound": "CCCCC(=O)N(Cc1ccc(-c2ccccc2-c2nnn[nH]2)cc1)[C@H](C(=O)O)C(C)C", "note": "[Valsartan] (concentration: 25 µM)", "values": [
      {"measurement": "mean cell size", "setting": "Jurkat [1]", "result": "0.9682 ± 0.0072"},
      {"measurement": "cell count", "setting": "Jurkat [2]", "result": "0.976 ± 0.11"}
    ]},
    {"compound": "C[C@@H]1O[C@@H]1P(=O)(O)O", "note": "[Fosfomycin Calcium] (concentration: 25 µM)", "values": [
      {"measurement": "mean cell size", "setting": "Jurkat [1]", "result": "0.916 ± 0.036"},
      {"measurement": "cell count", "setting": "Jurkat [2]", "result": "0.474 ± 0.19"}
    ]},
    {"compound": "CC12CC3CC(C)(C1)CC(N)(C3)C2", "note": "[Memantine·HCl] (concentration: 25 µM)", "values": [
      {"measurement": "mean cell size", "setting": "Jurkat [1]", "result": "1 ± 0.061"},
      {"measurement": "cell count", "setting": "Jurkat [2]", "result": "0.797 ± 0.017"}
    ]},
    {"compound": "CN1CC(=O)N2[C@H](c3ccc4c(c3)OCO4)c3[nH]c4ccccc4c3C[C@@H]2C1=O", "note": "[Tadalafil] (concentration: 25 µM)", "values": [
      {"measurement": "mean cell size", "setting": "Jurkat [1]", "result": "0.922 ± 0.05"},
      {"measurement": "cell count", "setting": "Jurkat [2]", "result": "0.413 ± 0.12"}
    ]},
    {"compound": "CNCCCC1c2ccccc2C=Cc2ccccc21", "note": "[Protriptyline·HCl] (concentration: 25 µM)", "values": [
      {"measurement": "mean cell size", "setting": "Jurkat [1]", "result": "1.05 ± 0.019"},
      {"measurement": "cell count", "setting": "Jurkat [2]", "result": "0.821 ± 0.056"}
    ]},
    {"compound": "CS(=O)(=O)CCNCc1ccc(-c2ccc3ncnc(Nc4ccc(OCc5cccc(F)c5)c(Cl)c4)c3c2)o1", "note": "[Lapatinib Ditosylate] (concentration: 25 µM)", "values": [
      {"measurement": "mean cell size", "setting": "Jurkat [1]", "result": "0.924 ± 0.072"},
      {"measurement": "cell count", "setting": "Jurkat [2]", "result": "0.911 ± 0.14"}
    ]},
    {"compound": "COc1ccc2c(c1)c(CC(=O)O)c(C)n2C(=O)c1ccc(Cl)cc1", "note": "[Indomethacin] (concentration: 25 µM)", "values": [
      {"measurement": "mean cell size", "setting": "Jurkat [1]", "result": "0.971 ± 0.046"},
      {"measurement": "cell count", "setting": "Jurkat [2]", "result": "0.482 ± 0.087"}
    ]}
  ]
}
